This is one part of a sample in which hits are shown more often than they occur.
Giardia FBPA inh: inhibitors of Giardia lamblia fructose-1,6-bisphosphate aldolase; Potency, µM (top dose mostly 59.6 µM), actives largely listed as inhibitors; A8B2U2; purified Giardia FBPA; AID 2451; 0.71% of 290,000 active; also: nearly all actives have a fitted effect of over 55% in size
Target sequence (A8B2U2 whole entry, looked up): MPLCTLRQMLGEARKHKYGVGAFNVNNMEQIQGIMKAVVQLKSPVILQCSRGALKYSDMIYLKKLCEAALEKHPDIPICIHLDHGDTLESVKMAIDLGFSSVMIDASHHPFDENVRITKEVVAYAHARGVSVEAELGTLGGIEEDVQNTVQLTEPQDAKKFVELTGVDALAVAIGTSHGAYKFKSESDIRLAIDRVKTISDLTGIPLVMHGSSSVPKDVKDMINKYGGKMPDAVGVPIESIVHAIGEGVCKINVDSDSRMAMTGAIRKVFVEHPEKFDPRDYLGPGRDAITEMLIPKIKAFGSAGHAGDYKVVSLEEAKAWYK
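Giardia FBPA (40 nM reagent) was preincubated 10 min at RT with compound (up to 57.5 uM final), then substrate plus GAPDH/TPI/NAD/arsenate coupling system with diaphorase/resazurin was added; resorufin fluorescence (525/598 nm) was read after 20 min.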
LmPK inh: inhibitors of Leishmania mexicana pyruvate kinase | Q27686 | purified LmPK, Kinase-Glo ATP luminescence, 1 h | Potency, µM (top dose mostly 57.5 µM), usual class: inhibitors | 0.37% of 290,000 active | AID 1721
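0.1 nM LmPK, 0.5 mM PEP, 0.1 mM ADP; 50 mM imidazole pH 7.2, 7 mM MgCl2, 50 mM KCl; 1 h RT. Kinase-Glo luminescence readout, normalized to no-enzyme (full inhibition) and uninhibited wells.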
Cycloheximide cs: counter-screen hit for Shiga toxin inhibitors, cycloheximide. max response, %. 12% of 300,000 active. cell reporter, cycloheximide protein synthesis inhibition counterscreen. AID 2314; in the data active = max response mostly above about 13%, no sharp cut-off; inactive = mostly below about 14%; also: read at 38.3 µM for the half of the compounds with a filed dose
Sm TGR block: inhibitors of Schistosoma mansoni thioredoxin glutathione reductase. Q962Y6. purified TGR, DTNB reduction, TNB absorbance 405 nm. Potency, µM (series often up to 114 µM), most hits filed as inhibitors. 3% of 360,000 active. AID 485364; also: nearly all actives have a fitted effect of over 60% in size
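First, TGR (20 nM dispensed) and NADPH were mixed with compound. Second, a 15 min room-temperature incubation followed. Third, further NADPH and then DTNB were added to start the reaction. Finally, TNB absorbance was monitored kinetically.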
Tb PYK inh: T. brucei pyruvate kinase inhibition | Q57TT1 | TbPYK enzyme, Kinase-Glo Plus ATP luminescence, 45 min | Potency, µM (titrated, usually from 76.8 µM), usual class: inhibitors | 0.12% of 410,000 active | AID 624173; also: nearly all actives have a fitted effect of over 50% in size
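Activity of T. brucei pyruvate kinase was followed by Kinase-Glo Plus luminescence after the enzyme reacted 45 min at room temperature with 130 uM ADP (final) and substrate. Test compounds were added before ADP at multiple concentrations.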
Shiga toxin inh: Shiga toxin inhibition; Vero cells, Shiga toxin protein synthesis inhibition reporter; inhibition, % at 38.7 µM; 9.2% of 290,000 active; AID 2315; in the data active = inhibition mostly above about 28%, no sharp cut-off; inactive = mostly below about 43%
A number is an active result; i = inactive; ? = inconclusive; nt = not tested or not shown; [ ] = another dose, or the depositor's remark. Unless noted, calls follow the shape of the dose curve; as a rule, active = well fitted curve in the direction sought with a large enough effect; inconclusive = small, poorly fitted or top-dose-only effect, or another doubt; inactive = no such curve, though single readings can be large; an effect the other way counts as inactive or inconclusive.

SMILES | Giardia FBPA inh | LmPK inh | Cycloheximide cs | Sm TGR block | Tb PYK inh | Shiga toxin inh
O=C(Nc1ccccc1C(F)(F)F)N1CCCCCC1 | i | i | 9.6 | i | i | 35
CCOc1ccc(NC(=O)CC2C(=O)OCCN2CC)cc1 (configuration not stated) | nt | nt | nt | 11.2µM | i | nt
CC(C)[C@H](NC(=O)[C@@H]1Cc2ccccc2CN1)C(=O)Nc1ccc2c(c1)OCO2 | nt | i | 23 | i | i | i
CC(NC(=O)[C@@H](NC(=O)[C@@H]1Cc2ccccc2CN1)C(C)C)c1ccccc1 (some centres not stated) | i | i | i | i | i | i
CCOC(=O)c1c(-c2ccco2)csc1NC(=O)COC(=O)c1cnc(C)cn1 | nt | nt | nt | 28.2µM | i | nt
CC1=NN(c2ccccc2)C(=O)/C1=C/c1cc2cc(C)ccc2nc1N1CCCCC1 | i | i | 23 | i | nt | i
CC1(C(=O)NCc2ccco2)Cc2c(-c3ccc(C(N)=O)cc3)ccnc2O1 (configuration not stated) | nt | nt | nt | nt | i | nt
Cc1[nH]c(-c2ccc(F)cc2)cc1C(=O)N1CCN(c2cccc(Cl)c2)CC1 | i | i | i | i | i | i
CCc1c(C)sc2c1CCN(C(=O)Nc1cc(Cl)c(OC)cc1OC)C2c1ccccc1 (configuration not stated) | nt | nt | nt | i | i | nt
Cc1cccc(CSc2ccc(S(=O)(=O)N3CCCC3)cn2)c1 | nt | nt | nt | i | i | nt
O=C(CCCn1c(=O)c2cccn2c2ccc(F)cc21)NCCc1ccccc1 | nt | nt | nt | i | i | nt
Cc1oc(-c2ccc(Cl)cc2)nc1CS(=O)CC(=O)NCc1ccccn1 (configuration not stated) | nt | i | i | 40µM | i | i
COc1cccc(-c2cccc(NC(=O)C3CCN(CC4CCOC4)CC3)c2)c1 (configuration not stated) | i | i | i | i | i | i
CCOCCCNC(=O)c1ccccc1OC1CCN(S(C)(=O)=O)CC1 | i | i | 11.5 | i | i | i
CCN1CCN(CC(=O)c2cc(Cl)ccc2Cl)CC1 | i | i | i | 18µM | i | i
Cc1ccc(Nc2c(-c3ccco3)nc3nc(C)cc(C)n23)cc1 | i | i[11.5 µM] | i | 31.6µM | i | i
COc1ccc(NC(=O)C2CCC(CNS(=O)(=O)c3cccc4nsnc34)CC2)cc1OC (configuration not stated) | nt | nt | nt | i | i | nt
Cc1ccc(CCNC(=O)C2CCCN(C(=O)c3cc4sccc4n3C)C2)cc1 (configuration not stated) | i | i | i | i | 8.9µM | i
COC(=O)c1ccc(N=NNc2ccccc2)cc1 | i | i | 53.3 | i | i | 131.3
Cc1c(C(=O)N2CCCCC2CCN2CCCC2=O)oc2c(F)cccc12 (configuration not stated) | nt | i | i | i | i | i
CC(C)Oc1cccc(C(=O)N/N=C/c2ccoc2)c1 | nt | i | 49 | i | i | 61
CC(C)c1ccc(S(=O)(=O)N2CCC(C(=O)NCc3ccco3)CC2)cc1 | nt | nt | nt | i | i | nt
COc1ccc(Cc2c(-c3ccccc3)nc3c(C)cc(Br)cn23)c(C)c1 | nt | nt | nt | nt | i | nt
O=C(Nc1cc(C(F)(F)F)ccc1Cl)C(Sc1nnc(-c2cccs2)o1)c1ccccc1 (configuration not stated) | i | i | 14.7 | i | i | 33.1
COc1cccc(C(=O)/C=C2\Sc3ccccc3N2C)c1 | ? | ? | 31 | i | i | 84
SMILES | Giardia FBPA inh | LmPK inh | Cycloheximide cs | Sm TGR block | Tb PYK inh | Shiga toxin inh
OC(CCN1CCCCC1)(c1ccccc1)c1ccccc1 | i | i | i | i | i | i
COc1cc(NC(=O)C(C)Oc2ccccc2)ccc1NC(=O)COc1ccccc1 (configuration not stated) | nt | i | i | i | i | i
Cc1ccccc1Cn1c(C)c(CNCCCc2ccccc2)c(C(=O)O)c1C | nt | nt | nt | i | i | nt
N#Cc1cccc(NC(=O)Cc2ccccc2)c1 | i | i | i | nt | i | i
Cc1ccc(-c2nn(-c3ccccc3)cc2CO)cc1 | i | i | 42.0 | i | i | 144.3
Cc1nc(-c2ccc(NC(=O)c3ccccc3)cc2)cs1 | i | i | i | i | ? | i
Cc1ccn2cc(-c3cccc(NC(=O)c4ccccc4)c3)nc2c1 | i | i | 59.9 | i | i | 44.0
C=CCC1(CC=C)CCCN1C(=O)c1cc(COc2cncc(Cl)c2)on1 | nt | i | 36 | i | nt | 35

Bioassay records: PubChem, National Center for Advancing Translational Sciences (NCATS)
